The values below are quoted from earlier work in PubChem BioAssay AID977611.

The campaign covered roughly 3,900 compounds. About 3,900 (100%) were called active. The limit is not given here; nearly all actives have Kd up to about 4200 µM. So high a share suggests a set chosen from earlier hits. The list shows a part of the results. Starred links: 1 amine or outer side, 2 acyl side, 3 side chain; linkers in the order of their positions; H or OH if unused. *1 amine or outer side, *2 acyl side, *3 side chain or, on linkers, in order; H or OH if unused. Where a SMILES comes first, the peptide text is derived from it. Non-standard residues stand in square brackets, D forms with d. Square brackets hold non-standard residues; d marks the D form. Residues, ends and D or L forms follow the SMILES beside them. Peptide text beside a SMILES is read from it. [ ]: non-standard residue; d: D form. X1 = O=C([C@H](Cc1ccc(OS(O)(O)O)cc1)N[*:1])[*:2]; Thr(P(OH)3+) = C[C@@H](O[P+](O)(O)O)[C@H](N)C(=O)O; Orn(CH(NH2)2) = NC(N)NCCC[C@H](N)C(=O)O

A short description of the data set: PubChem AID 977611. As to conditions: PDB protein-ligand complexes, literature Kd.

Take `NC(=O)CC[C@H](NC(=O)[C@@H](N)Cc1cnc[nH]1)C(=O)N[C@@H](Cc1ccc(O[P+](O)(O)O)cc1)C(=O)N[C@@H](Cc1ccc(O[P+](O)(O)O)cc1)C(=O)N[C@@H](CC(N)=O)C(=O)N[C@@H](CC(=O)O)C(=O)N[C@@H](Cc1ccccc1)C(=O)N1CCC[C@H]1C(=O)O` (H-HQ[X1][X1]NDFP-OH): the dissociation constant Kd (usually the equilibrium constant for the complex coming apart) (protein: Grb2 SH2 domain, pY-Clamp Shc1_pY239/240, PDB entry 4jmh) was 0.0021 µM (active). As to `NC1NC(=O)c2ncn([C@@H]3O[C@H](CO[P+](O)(O)O[P+](O)(O)O)[C@@H](O)[C@H]3O)c2N1` (stereo partly specified), the Kd is 1.8 µM (active) (PDB entry 4lps); 11.6 µM (active) (protein: Atlastin-1, PDB entry 4ido); 0.2 µM (active) (protein: Methylmalonyl-CoA mutase accessory protein, PDB entry 4jyc); 0.26 µM (active) (protein: Ras-related protein Rab-8A with Guanine nucleotide exchange factor GRAB, PDB entry 4li0); 0.0001 µM (active) (protein: Ras-related protein Rab-8A, PDB entry 4lhv). On to `NC1NC(=O)c2ncn([C@H]3CC[C@@H](CO[P+](O)(O)O[P+](O)(O)O[P+](O)(O)O)O3)c2N1` (stereo partly specified), for which the Kd (protein: DNA polymerase X from Thermus thermophilus HB8, PDB entry 3au6) is 0.012 µM (active). Regarding `NC1NC(=O)c2ncn([C@@H]3O[C@H](CO[P+](O)(O)O[P+](O)(O)O[P+](O)(O)O)[C@@H](O)[C@H]3O)c2N1` (stereo partly specified), the Kd (protein: ADP-ribosylation factor 6, PDB entry 4kax) was 17 µM (active). For the compound `NC1C=CN([C@@H]2O[C@H](CO[P+](O)(O)O[C@H]3[C@@H](O)[C@H](n4cnc5c4NC(N)NC5=O)O[C@@H]3CO[P+](O)(O)O[C@H]3[C@@H](O)[C@H](n4cnc5c4NC(N)NC5=O)O[C@@H]3CO[P+](O)(O)O[C@H]3[C@@H](O)[C@H](n4cnc5c4NC(N)NC5=O)O[C@@H]3CO[P+](O)(O)O)[C@@H](O[P+](O)(O)O)[C@H]2O)C(=O)N1` (stereo partly specified), the Kd (protein: Heat resistant RNA dependent ATPase, PDB entry 4i67) is 0.45 µM (active).

Take `NC1NC(=O)c2ncn([C@@H]3O[C@H](CO[P+](O)(O)O[P+](O)(O)N[P+](O)(O)O)[C@@H](O)[C@H]3O)c2N1` (stereo partly specified): the Kd reads like this: (protein: Atlastin-1, PDB entry 4idn) 5.77 µM (active); (protein: GTPASE IMAP FAMILY MEMBER 7, PDB entry 3zjc) 9 µM (active); (protein: Methylmalonyl-CoA mutase accessory protein, PDB entry 4jyb) 0.11 µM (active). In the case of `O=C(O)CCc1c[nH]c2ccccc12`, for the setting “protein: Protease (Q7K, L33I, L63I, C67A, C95A mutation), PDB entry 4ejl”, the Kd is 7.2 µM (active).

In the case of `O=C(O)c1c[nH]c2ccccc12`, the dissociation constant Kd (protein: INTEGRASE, PDB entry 4ahu) was 5400 µM (active). For `CSCC[C@H](NC(=O)CNC(=O)[C@@H](N)C(C)C)C(=O)N[C@@H](Cc1cnc[nH]1)C(=O)N[C@@H](CO[P+](O)(O)O)C(=O)N[C@@H](CCCCN)C(=O)NCC(=O)N[C@H](C(=O)N[C@@H](CCC(N)=O)C(=O)N[C@H](C(=O)O)[C@@H](C)O)[C@@H](C)O`, the Kd (protein: DYNEIN LIGHT CHAIN 1, CYTOPLASMIC, PDB entry 3zkf) is 0.96 µM (active).

As for H-VGMHSKGTQTA-OH, for the setting “protein: DYNEIN LIGHT CHAIN 1, CYTOPLASMIC, PDB entry 3zke”, the Kd was 0.16 µM (active). Regarding `NCc1csc(-c2cccs2)n1`, the dissociation constant (Kd) (protein: CATIONIC TRYPSIN, PDB entry 4aba) was 153 µM (active).

As for `Cc1noc(C)c1-c1cc(NS(=O)(=O)c2ccccc2)cc(C(=O)O)c1`, where the note is “protein: ATPase family AAA domain-containing protein 2 ATAD2A bromodomain, PDB entry 4tu4”, the dissociation constant (Kd) is 175 µM (active). `O=C(O)c1cccc2ccoc12`: the Kd (protein: INTEGRASE, PDB entry 4ahs) is 6400 µM (active). On to `O=C(O)Cc1cc(O)ccc1O`, for which the equilibrium dissociation constant (Kd) (protein: HOMOGENTISATE 1,2-DIOXYGENASE, PDB entry 4aq6) was 15.8 µM (active). For `CC(C)C[C@H](NC(=O)[C@H](CC(C)C)NC(=O)CNC(=O)[C@@H](NC(=O)[C@H](CC(=O)O)NC(=O)[C@H](CC(=O)O)NC(=O)[C@H](Cc1ccc(OS(O)(O)O)cc1)NC(=O)[C@H](Cc1ccc(OS(O)(O)O)cc1)NC(=O)[C@H](CO)NC(=O)[C@@H](NC(=O)[C@@H](NC(=O)CNC(=O)[C@H](Cc1ccccc1)NC(=O)[C@@H](NC(=O)[C@H](CCC(=O)O)NC(=O)[C@@H](N)C(C)C)[C@@H](C)O)[C@@H](C)O)[C@@H](C)O)C(C)C)C(=O)O` (H-VETFGTTS[X1][X1]DDVGLL-OH), the Kd (protein: CC chemokine (CCL11/ eotaxin-1), PDB entry 2mpm) is 1.3 µM (active). As to `CC(C)C[C@H](NC(=O)[C@H](Cc1ccccc1)NC(=O)[C@H](CCC(=O)O)NC(=O)[C@H](C)NC(=O)[C@@H](NC(=O)[C@H](CC(C)C)NC(=O)[C@H](CCC(=O)O)NC(=O)[C@H](CC(=O)O)NC(=O)[C@H](CCC(=O)O)NC(=O)[C@H](CO)NC(=O)[C@H](C)N)C(C)C)C(=O)N[C@@H](CCC(N)=O)C(=O)N[C@@H](CC(=O)O)C(=O)N[C@@H](CCC(N)=O)C(=O)N[C@@H](CC(N)=O)C(=O)O` (H-ASEDELVAEFLQDQN-OH), the dissociation constant (Kd) (protein: PEROXISOMAL MEMBRANE PROTEIN PEX14, PDB entry 4bxu) is 0.1 µM (active). Regarding `CC(C)C[C@H](NC(=O)[C@@H](N)CO)C(=O)N[C@@H](CCC(=O)O)C(=O)N[C@H](C(=O)N[C@H](C(=O)N[C@@H](CCC(=O)O)C(=O)N[C@@H](C)C(=O)N[C@@H](CC(=O)O)C(=O)N[C@@H](C)C(=O)N[C@H](C(=O)N[C@@H](Cc1ccccc1)C(=O)N[C@H](C(=O)N[C@@H](CCC(N)=O)C(=O)O)C(C)C)[C@@H](C)O)[C@@H](C)O[P+](O)(O)O)C(C)C` (H-SLEV[Thr(P(OH)3+)]EADATFVQ-OH), the Kd (protein: FHA1 Domain of Rad53, PDB entry 1k3q) is 0.3 µM (active). As for H-AFFAQLQLDAETGEFL-OH, for the setting “protein: Kelch-like ECH-associated protein 1, PDB entry 2flu”, the Kd is 0.02 µM (active). Consider `CC(C)C[C@H](NC(=O)[C@H](CCC(=O)O)NC(=O)[C@H](CCC(N)=O)NC(=O)[C@@H](NC(=O)[C@H](CO)NC(=O)[C@@H](N)C(C)C)[C@@H](C)O[P+](O)(O)O)C(=O)N[C@@H](Cc1ccc(O)cc1)C(=O)N[C@@H](CO)C(=O)O` (H-VS[Thr(P(OH)3+)]QELYS-OH), for which, under “protein: mammalian MDC1 FHA domain, PDB entry 3va4”, the Kd was 40 µM (active). H-DDFGGFEAAET-OH: the Kd (protein: ADP-ribosylation factor binding protein GGA1, PDB entry 1om9) was 70 µM (active).

As to `CC(C)C[C@@H](NC(=O)[C@H]1CCCN1C(=O)[C@@H](Cc1c[nH]c2ccccc12)NC(=O)[C@@H](Cc1c[nH]c2ccccc12)NC(=O)[C@H](N)CC(=O)O)C(=O)N[C@H](C)C(=O)N[C@H](Cc1ccccc1)C(=O)N[C@H](CCC(=O)O)C(=O)N[C@H](C)C(=O)N[C@H](CC(C)C)C(=O)N[C@H](CC(C)C)C(=O)N[C@H](CCCNC(N)N)C(=O)O`, for the setting “protein: human MDM2 (Synthetic construct, 25-109), PDB entry 3iwy”, the Kd was 0.053 µM (active). For the compound H-EWGPWV-NH2, the Kd (protein: AP-1 COMPLEX SUBUNIT GAMMA-LIKE 2, PDB entry 2ymt) was 0.01 µM (active).

H-EPQAPWME-OH: for the setting “protein: antibody Fab, PDB entry 3uyr”, the dissociation constant (Kd) was 0.127 µM (active).

With `C[C@H](NC(=O)[C@@H](N)CO)C(=O)N[C@@H](CCCNC(N)N)C(=O)N[C@@H](Cc1c[nH]c2ccccc12)C(=O)N[C@@H](CCCNC(N)N)C(=O)N[C@@H](Cc1ccccc1)C(=O)N1CCC[C@H]1C(=O)N[C@@H](C)C(=O)N[C@@H](CCCNC(N)N)C(=O)N1CCC[C@H]1C(=O)NCC(=O)N[C@H](C(=O)O)[C@@H](C)O`, the dissociation constant (Kd) (protein: Menin (A541T mutation), PDB entry 4gq6) was 0.053 µM (active).

For `CC(C)C[C@H](NC(=O)[C@H](Cc1c[nH]c2ccccc12)NC(=O)[C@H](CC(=O)O)NC(=O)[C@H](CCC(N)=O)NC(=O)[C@H](CC(N)=O)NC(=O)[C@H](CCCNC(N)N)NC(=O)[C@@H]1CCCN1C(=O)CNC(=O)[C@@H](N)CCC(=O)O)C(=O)O` (H-EGP[Orn(CH(NH2)2)]NQDWL-OH), the Kd (protein: H-2 class I histocompatibility antigen (Y159F mutation), PDB entry 4iho) is 8 µM (active).
